Results filed as inconclusive are left out. A call without a number means that no potency is given here. A number with no mark means an inactive call. The source made the active and inactive calls. Unless noted, calls come from the whole dose curve; as a rule, active = well fitted curve in the direction sought with a large enough effect in the repeat runs; inconclusive = weak or mixed curves; inactive = no such curve, though single readings can be large; an effect the other way counts as inactive or inconclusive.
Experiments:
[1] = qHTS assay to identify small molecule antagonists of the peroxisome proliferator-activated receptor delta (PPARd) signaling pathway - cell viability counter screen (AID 743213); note: nearly all actives have a fitted effect of over 50% in size
How it was run: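 Cytotoxicity counter screen: CellTiter-Glo luminescence read 30 min after addition, in the same wells as the reporter assay. There, PPARd UAS-bla HEK293H cells (3000/well) were treated 17 h at 37 C with compound and 300 nM L165041.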

[2] = qHTS assay to identify small molecule agonists of the farnesoid-X-receptor (FXR) signaling pathway - cell viability counter screen (AID 743218); note: nearly all actives have a fitted effect of over 45% in size
How it was run: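 Parallel cytotoxicity test: compound-treated (16 h, 37 C) HEK 293T FXR-bla reporter cells were lysed with CellTiter-Glo and luminescence recorded.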

[3] = qHTS assay to identify small molecule antagonists of the farnesoid-X-receptor (FXR) signaling pathway - cell viability counter screen (AID 743221; active = well fitted cell-killing curve with a large enough effect in the repeat runs, not every such curve was filed as active; note: nearly all actives have a fitted effect of over 50% in size)
How it was run: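 Here viability was scored by luminescence after CellTiter-Glo addition to wells already read for beta-lactamase. Prior treatment: compound plus CDCA (50 uM final), 16 h, 37 C, HEK 293T FXR-bla cells.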

[4] = target: Vitamin D3 receptor (Homo sapiens) (UniProt P11473); assay: qHTS assay to identify small molecule agonists of the vitamin D receptor (VDR) signaling pathway (AID 743222; calls by dose curve)
Vitamin D3 receptor (Homo sapiens), sequence (P11473 whole entry, looked up): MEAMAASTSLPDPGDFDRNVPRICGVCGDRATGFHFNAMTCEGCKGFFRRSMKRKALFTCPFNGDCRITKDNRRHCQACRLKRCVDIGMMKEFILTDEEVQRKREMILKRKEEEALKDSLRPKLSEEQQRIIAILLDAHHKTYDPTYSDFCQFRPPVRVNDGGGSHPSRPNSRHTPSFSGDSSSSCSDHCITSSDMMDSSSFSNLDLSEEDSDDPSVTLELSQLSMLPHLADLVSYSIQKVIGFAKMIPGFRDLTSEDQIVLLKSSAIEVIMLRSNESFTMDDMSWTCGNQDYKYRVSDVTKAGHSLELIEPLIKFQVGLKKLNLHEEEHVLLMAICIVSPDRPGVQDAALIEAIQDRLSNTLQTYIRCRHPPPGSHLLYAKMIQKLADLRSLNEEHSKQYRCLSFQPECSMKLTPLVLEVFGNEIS
How it was run: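 In VDR-bla cells, compound-induced beta-lactamase expression is quantified by FRET substrate fluorescence. Treatment lasts 16 h at 37C; substrate develops 2 h at room temperature.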

[5] = target: Vitamin D3 receptor (Homo sapiens) (UniProt P11473); assay: qHTS assay to identify small molecule antagonists of the vitamin D receptor (VDR) signaling pathway (AID 743223; active = well fitted inhibition curve with a large enough effect in the signal ratio in the repeat runs, not every such curve was filed as active; the % refers to the signal ratio)
How it was run: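 Inhibition of agonist-driven VDR signalling is scored in VDR-bla cells: 3 nM final 1alpha,25-dihydroxyvitamin D3 plus compound, 16 h at 37C, then beta-lactamase detection by FRET substrate fluorescence after 2 h.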

[6] = qHTS assay to identify small molecule agonists of the vitamin D receptor (VDR) signaling pathway - cell viability counter screen (AID 743224); note: series mostly up to about 63 µM; nearly all actives have a fitted effect of over 50% in size
How it was run: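 Plated VDR-bla cells (4 h, 37C) received compound, incubated 16 h, then LiveBLAzer substrate 2 h RT; CellTiter-Glo added afterwards, luminescence read at 30 min.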

[7] = qHTS assay to identify small molecule antagonists of the vitamin D receptor (VDR) signaling pathway - cell viability counter screen (AID 743225); note: nearly all actives have a fitted effect of over 50% in size
How it was run: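 Compounds were pinned onto VDR-bla HEK 293T cells together with 1-alpha,25-dihydroxyvitamin D3 at 3 nM final. After 16 h at 37C and 5% CO2 plus the reporter readout, cell viability was measured by CellTiter-Glo luminescence (30 min, room temperature).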

[8] = qHTS assay to identify small molecule agonists of the NFkB signaling pathway (AID 1159509; active = well fitted curve in the direction sought with a large enough effect in the signal ratio in the repeat runs, not every such curve was filed as active; the % refers to the signal ratio; note: series mostly up to about 61 µM)
How it was run: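 NFkB-bla ME-180 cells with a beta-lactamase reporter under an NF-kB response element were plated overnight, treated with compounds in DMSO for 5 hr at 37 C, then loaded with FRET substrate for 1.5 hr at room temperature.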

[9] = qHTS assay to identify small molecule agonists of the NFkB signaling pathway - cell viability counter screen (AID 1159515; calls by dose curve; note: series mostly up to about 61 µM; nearly all actives have a fitted effect of over 55% in size)
How it was run: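 Using the same wells as the NFkB reporter read, ME-180 NFkB-bla cells given compounds for 5 hr were assessed for viability via CellTiter-Glo, with luminescence taken after a 30 min room-temperature incubation.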

[10] = qHTS assay to identify small molecule agonists of the endoplasmic reticulum stress response signaling pathway (AID 1159516; active = well fitted activation curve with a large enough effect in the signal ratio in the repeat runs, not every such curve was filed as active; the % refers to the signal ratio)
How it was run: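 An ESRE-bla HeLa cell assay: compounds were pin-transferred from DMSO onto overnight-plated cells and left 5 hr at 37 C. Substrate was then loaded for 2 hr at room temperature before reading fluorescence at 460 nm and 530 nm.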

[11] = qHTS assay to identify small molecule agonists of the endoplasmic reticulum stress response signaling pathway - cell viability counter screen (AID 1159517; calls by dose curve)
How it was run: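 Luminescence readout: CellTiter-Glo, 30 min RT, same wells as the ESRE-bla reporter read. HeLa ESRE-bla, 1,500 cells/well, o/n 37 C; cpd 5 hr 37 C/5% CO2.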

[12] = qHTS assay to identify small molecule antagonists of the retinoid-related orphan receptor gamma (ROR-gamma) signaling pathway - cell viability counter screen (AID 1159520); note: nearly all actives have a fitted effect of over 50% in size
How it was run: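 Tet-on ROR gamma CHO cells (1,000/well) were plated 4 hr, given compounds in DMSO for 2 hr at 37 C, then induced with 1 uM final doxycycline for 16 hr. Viability was read as ATP by CellTiter-Glo luminescence after 30 min.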

[13] = target: Nuclear receptor ROR-gamma (Homo sapiens) (UniProt P51449); assay: qHTS assay to identify small molecule antagonists of the retinoid-related orphan receptor gamma (ROR-gamma) signaling pathway (AID 1159521; note: nearly all actives have a fitted effect of over 50% in size; note: potency is the fitted concentration of half-maximal effect)
How it was run: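 Test compounds were applied to Tet-on RORγ CHO cells 2 h ahead of doxycycline hyclate (1 uM final). Luciferase reporter activity was quantified by luminescence after 16 h at 37 C and 5% CO2.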

[14] = qHTS assay to identify small molecule agonists of the AP-1 signaling pathway - cell viability counter screen (AID 1159525; calls by dose curve; note: nearly all actives have a fitted effect of over 55% in size)
How it was run: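 ME-180 AP-1-bla, 2500 cells/well, Opti-MEM + 0.5% dialyzed FBS; overnight 37 °C; cpd 15-pt titration, 5 h 37 °C; CellTiter-Glo 30 min RT; luminescence read; normalised to TOAB and DMSO controls.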

[15] = qHTS assay to identify small molecule agonists of the AP-1 signaling pathway (AID 1159526; calls by dose curve)
[16] = qHTS assay to identify small molecule agonists of the peroxisome proliferator-activated receptor delta (PPARd) signaling pathway - cell viability counter screen (AID 743211); note: nearly all actives have a fitted effect of over 55% in size
How it was run: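 In the same wells used for beta-lactamase reporter measurement, cytotoxicity is scored by CellTiter-Glo. HEK293H PPARd-bla cells receive compound for 17 h at 37C following a 5 h settling period.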

[17] = target: Peroxisome proliferator-activated receptor delta (Homo sapiens) (UniProt Q03181); assay: qHTS assay to identify small molecule agonists of the peroxisome proliferator-activated receptor delta (PPARd) signaling pathway (AID 743212; calls by dose curve)
Peroxisome proliferator-activated receptor delta (Homo sapiens), sequence (Q03181 whole entry, looked up): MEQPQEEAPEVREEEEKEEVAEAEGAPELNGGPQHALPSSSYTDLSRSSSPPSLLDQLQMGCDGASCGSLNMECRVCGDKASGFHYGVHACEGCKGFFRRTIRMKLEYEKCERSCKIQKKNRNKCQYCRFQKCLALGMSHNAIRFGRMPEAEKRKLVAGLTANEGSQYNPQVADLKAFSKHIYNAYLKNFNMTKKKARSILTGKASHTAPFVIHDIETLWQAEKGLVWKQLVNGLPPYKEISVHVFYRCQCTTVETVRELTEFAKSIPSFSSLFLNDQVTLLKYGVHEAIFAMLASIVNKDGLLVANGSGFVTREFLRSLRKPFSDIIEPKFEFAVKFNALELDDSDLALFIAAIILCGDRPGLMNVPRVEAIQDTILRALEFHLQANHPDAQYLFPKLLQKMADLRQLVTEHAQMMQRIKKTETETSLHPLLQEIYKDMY
How it was run: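 GeneBLAzer PPARd UAS-bla HEK293H cells (beta-lactamase reporter under UAS control), plated and rested 5 h at 37 C, then exposed to compounds in DMSO at 37 C; LiveBLAzer B/G FRET substrate added, 2 h room temperature, fluorescence read.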

[18] = target: Peroxisome proliferator-activated receptor delta (Homo sapiens) (UniProt Q03181); assay: qHTS assay to identify small molecule antagonists of the peroxisome proliferator-activated receptor delta (PPARd) signaling pathway (AID 743215; active = well fitted inhibition curve with a large enough effect in the signal ratio in the repeat runs, not every such curve was filed as active; the % refers to the signal ratio;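 note: cells stimulated with agonist L165041 at 300 nM final during compound exposure; series mostly up to about 62 µM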)
How it was run: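 HEK293H UAS-bla, PPARd; agonist L165041 300 nM final with cpd in DMSO; 37 C 17 h; FRET substrate, RT 2 h; fluorescence intensity.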

[19] = target: Bile acid receptor (Homo sapiens) (UniProt Q96RI1); assay: qHTS assay to identify small molecule antagonists of the farnesoid-X-receptor (FXR) signaling pathway (AID 743217; active = well fitted inhibition curve with a large enough effect in the signal ratio in the repeat runs, not every such curve was filed as active; the % refers to the signal ratio)
Bile acid receptor (Homo sapiens), sequence (Q96RI1 whole entry, looked up): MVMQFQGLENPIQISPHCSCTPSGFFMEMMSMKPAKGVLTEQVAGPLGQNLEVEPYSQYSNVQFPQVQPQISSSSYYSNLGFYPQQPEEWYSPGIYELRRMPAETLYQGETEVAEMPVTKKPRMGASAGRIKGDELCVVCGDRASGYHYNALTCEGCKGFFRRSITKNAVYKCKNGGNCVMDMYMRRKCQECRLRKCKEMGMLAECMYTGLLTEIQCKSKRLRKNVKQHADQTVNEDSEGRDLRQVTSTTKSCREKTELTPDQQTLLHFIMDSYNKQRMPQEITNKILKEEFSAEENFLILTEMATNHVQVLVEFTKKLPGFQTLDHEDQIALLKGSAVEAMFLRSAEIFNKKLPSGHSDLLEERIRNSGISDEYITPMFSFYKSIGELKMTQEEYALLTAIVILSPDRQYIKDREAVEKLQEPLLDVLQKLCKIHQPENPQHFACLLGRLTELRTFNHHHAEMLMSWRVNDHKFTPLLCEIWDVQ
How it was run: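 GeneBLAzer FXR-UAS-bla HEK 293T, CDCA-stimulated (50 uM final). Compound treatment 16 h, 37 °C. Detection: beta-lactamase cleavage of B/G FRET substrate, fluorescence.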

[20] = target: Bile acid receptor (Homo sapiens) (UniProt Q96RI1); assay: qHTS assay to identify small molecule agonists of the farnesoid-X-receptor (FXR) signaling pathway (AID 743220; active = well fitted activation curve with a large enough effect in the signal ratio in the repeat runs, not every such curve was filed as active; the % refers to the signal ratio)
How it was run: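 Beta-lactamase reporter under UAS control in GeneBLAzer FXR HEK 293T cells (5000/well) measured with LiveBLAzer FRET substrate after 2 h at room temperature. Compound exposure lasted 16 h at 37C.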

SMILES | Potency [1] | outcome [2] | Potency [3] | outcome [4] | outcome [5] | outcome [6] | outcome [7] | outcome [8] | outcome [9] | outcome [10] | outcome [11] | Potency [12] | Potency [13] | outcome [14] | Potency [15] | Potency [16] | outcome [17] | outcome [18] | outcome [19] | outcome [20]
CO[Si](CCCNCCC[Si](OC)(OC)OC)(OC)OC | inactive | inactive | inactive | inactive | inactive | inactive | inactive | inactive | inactive | inactive | inactive | inactive | inactive | inactive | inactive | – | – | – | – | –
O=C(O)Cc1cc(I)c(Oc2cc(I)c(O)c(I)c2)c(I)c1 | inactive | – | – | – | – | inactive | inactive | inactive | inactive | inactive | inactive | inactive | inactive | inactive | inactive | inactive | – | – | – | –
Nc1nc(F)nc2c1ncn2[C@@H]1O[C@H](CO)[C@@H](O)[C@@H]1O | inactive | inactive | inactive | – | – | inactive | inactive | inactive | inactive | inactive | inactive | inactive | inactive | inactive | inactive | – | inactive | – | – | –
c1ccc(SCCSc2ccccc2)cc1 | inactive | inactive | inactive | inactive | inactive | inactive | inactive | inactive | inactive | inactive | inactive | inactive | inactive | inactive | inactive | – | inactive | inactive | inactive | –
O=S(=O)(c1cccc2cnccc12)N1CCCNCC1 | inactive | – | inactive | inactive | – | inactive | inactive | inactive | inactive | inactive | inactive | inactive | inactive | inactive | inactive | – | inactive | – | – | –
O=C(O)/C=C/c1ccc(Cn2ccnc2)cc1 | – | inactive | inactive | inactive | inactive | inactive | inactive | inactive | inactive | inactive | inactive | inactive | inactive | inactive | inactive | – | inactive | inactive | inactive | inactive
NS(=O)(=O)c1cc2c(cc1C(F)(F)F)NC(Cc1ccccc1)NS2(=O)=O (stereo not given) | inactive | – | inactive | inactive | inactive | inactive | inactive | inactive | inactive | inactive | inactive | inactive | inactive | inactive | inactive | – | inactive | – | – | –
Cc1ccc(N)cc1[N+](=O)[O-] | inactive | inactive | inactive | inactive | inactive | inactive | inactive | inactive | inactive | inactive | inactive | inactive | inactive | inactive | inactive | – | inactive | – | – | –
C#CC(O)CCCCC (stereo not given) | inactive | inactive | inactive | – | – | inactive | inactive | inactive | inactive | inactive | inactive | inactive | inactive | inactive | inactive | – | inactive | – | – | –
CCN1CCCC1CNC(=O)c1cc(S(N)(=O)=O)ccc1OC (stereo not given) | – | inactive | inactive | inactive | inactive | inactive | inactive | inactive | inactive | inactive | inactive | inactive | 54.5 µM (active) | inactive | inactive | inactive | – | – | – | –
CC/C=C\C#N | inactive | – | inactive | – | – | inactive | inactive | inactive | inactive | inactive | inactive | inactive | inactive | inactive | inactive | – | inactive | – | – | –
CC(=O)NC(Cc1ccccc1)C(=O)O (stereo not given) | inactive | inactive | – | inactive | inactive | inactive | inactive | inactive | inactive | inactive | inactive | inactive | inactive | inactive | inactive | – | inactive | – | – | inactive
CC/C=C\CCCCO | inactive | inactive | inactive | inactive | inactive | inactive | inactive | inactive | inactive | inactive | inactive | inactive | inactive | inactive | inactive | – | – | – | – | –
CCCOc1ccccc1-c1nc2n[nH]nc2c(=O)[nH]1 | – | – | inactive | – | – | inactive | inactive | inactive | inactive | inactive | inactive | inactive | inactive | inactive | inactive | inactive | – | inactive | – | –
O=c1[nH]c(=O)n([C@H]2O[C@H](CO)[C@@H](O)[C@@H]2O)cc1/C=C\Br | inactive | inactive | inactive | – | – | inactive | inactive | inactive | inactive | inactive | inactive | inactive | inactive | inactive | inactive | – | inactive | inactive | – | –
Cc1ccccc1C(=O)O | inactive | inactive | inactive | inactive | inactive | inactive | inactive | inactive | inactive | inactive | inactive | inactive | inactive | inactive | inactive | – | inactive | inactive | – | –
CCCCCCCCCCC1CO1 (stereo not given) | inactive | – | inactive | – | inactive | inactive | inactive | inactive | inactive | inactive | inactive | inactive | inactive | inactive | inactive | – | inactive | inactive | – | –

From PubChem BioAssay (Tox21)
